Laboratory results as given in PubChem BioAssay (Tox21).
Records with an inconclusive call do not appear. A number with no mark means an inactive call. Calls of active or inactive are those of the source. Calls follow the shape of the dose curve; as a rule, active = well fitted activation curve with a large enough effect in the signal ratio in the repeat runs (not every such curve was filed as active); inconclusive = weak or mixed curves, or effect the other way; inactive = no such curve, though single readings can be large or run the other way; the % refers to the signal ratio.

Target: Peroxisome proliferator-activated receptor gamma (Homo sapiens) (UniProt P37231)
Assay: qHTS assay to identify small molecule agonists of the peroxisome proliferator-activated receptor gamma (PPARg) signaling pathway (AID 743094)
Conditions: HEK293H PPARg-UAS-bla, beta-lactamase FRET ratio, 17 h; series mostly up to 57 µM; activation: at the top concentration
Source text: U.S. Tox21 Program National Center for Advancing Translational Sciences [NCATS] NIH Chemical Genomics Center [NCGC] U.S. Environmental Protection Agency [EPA] National Institutes of Environmental Health Sciences [NIEHS] National Toxicology Program [NTP] U.S. Food and Drug Administration [FDA] Tox21 Assay Overview: The peroxisome proliferator-activated receptors (PPARs) are lipid-activated transcription factors of the nuclear receptor superfamily with three distinct subtypes namely PPAR alpha, PPAR delta (also called PPAR beta) and PPAR gamma (PPARg). All these subtypes heterodimerize with Retinoid X receptor (RXR) and these heterodimers regulate transcription of various genes. PPAR-gamma receptor (glitazone receptor) is involved in the regulation of glucose and lipid metabolism. To identify the compounds that activate PPAR-gamma signaling, GeneBLAzer PPAR gamma UAS-bla HEK293H cell line (Invitrogen, Carlsbad, CA, USA) containing a beta-lactamase reporter gene under control of the control of an upstream activator sequence (UAS) stably integrated into HEK293H cells was used to screen Tox21 compound library.
Tox21 Assay Protocol Summary: PPARg-bla cells were dispensed at 3000 cells/6uL/well in 1536-well black wall/clear bottom plates using a Multidrop Combi (Thermo Fisher Scientific, Waltham, MA) dispenser. After the assay plates were incubated at 37C and 5% CO2 for 5 h, 23 nL of compounds dissolved in DMSO, positive controls or DMSO only was transferred to the assay plate by a Pintool station (Kalypsys, San Diego, CA). The assay plates were incubated at 37C for 17 h. After 1 uL of LiveBLAzerTM B/G FRET substrate was added using a Bioraptr Flying Reagent Dispenser (FRD) workstation (Beckman Coulter, Indianapolis, IN, USA), the plates were incubated at room temperature for 1 h, and fluorescence intensity was measured by an Envision plate reader (PerkinElmer, Shelton, CT).
% is scaled to controls: 0 for no effect and ±100 for the full control effect.

Chain of Peroxisome proliferator-activated receptor gamma (Homo sapiens) (P37231 whole entry, looked up): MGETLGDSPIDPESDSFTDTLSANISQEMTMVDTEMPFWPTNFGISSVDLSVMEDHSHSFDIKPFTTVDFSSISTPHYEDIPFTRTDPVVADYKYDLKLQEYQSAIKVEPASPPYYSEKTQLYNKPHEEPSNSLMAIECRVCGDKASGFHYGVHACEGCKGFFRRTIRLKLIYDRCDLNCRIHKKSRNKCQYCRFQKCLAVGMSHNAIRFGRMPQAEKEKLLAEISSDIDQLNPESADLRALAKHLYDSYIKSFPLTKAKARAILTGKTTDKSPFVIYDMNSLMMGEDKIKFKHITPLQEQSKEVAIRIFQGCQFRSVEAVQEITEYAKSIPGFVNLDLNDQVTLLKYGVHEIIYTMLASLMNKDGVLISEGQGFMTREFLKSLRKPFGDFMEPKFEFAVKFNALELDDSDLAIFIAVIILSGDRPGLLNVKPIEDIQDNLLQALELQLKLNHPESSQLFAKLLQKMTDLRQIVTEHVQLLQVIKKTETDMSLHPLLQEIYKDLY

SMILES | activation | Potency
O=C(C(Cl)Cl)N1CCOC12CCCCC2 | -2.24% | 
CC(=O)Oc1cc(C(C)C)c(OCCN(C)C)cc1C | -0.571% [at 26.2 µM] | 
C[C@@H]1CN(c2c(F)c(F)c3c(=O)c(C(=O)O)cn(C4CC4)c3c2F)C[C@H](C)N1 | -1.22% | 
CC/C=C\CCOC(=O)C(C)C | -4.73% | 
CCOc1ccc2nc(N)sc2c1 | 5.31% | 
CN1CCN(c2c(F)cc3c(=O)c(C(=O)O)cn(CCF)c3c2F)CC1 | 2.3% | 
OC[C@H]1O[C@@H](O[C@H]2[C@H](O)[C@@H](O)[C@H](O)O[C@@H]2CO)[C@H](O)[C@@H](O)[C@H]1O | 2.36% | 
Cc1ccc(C=O)s1 | 3.85% | 
NC(Cc1ccc(F)cc1)C(=O)O (stereo not given) | 0.33% [at 7.08 µM] | 
CCOC(=O)COc1ccc2c(c1)CC(NCC(O)c1cccc(Cl)c1)CC2 (stereo not given) | 4.83% | 
CCCCNC(=S)NCCCC | -2.29% | 
CCCN(CCC)C(=O)C(CCC(=O)O)NC(=O)c1ccccc1 (stereo not given) | 1.71% | 
O=C1CCCCCCCCCCC(=O)OCCO1 | 3.34% | 
N#Cc1ccc(C(c2ccc(C#N)cc2)n2cncn2)cc1 |  | inactive
OCCN(CCO)c1ccccc1 | 0.573% | 
c1ccc(CN(CC2=NCCN2)c2ccccc2)cc1 | -6.89% | 
COc1cc(C)ccc1C(C)C | 0.295% | 
CCCCNCCCC | 1.55% | 
CCC/C=C/CO | 3.71% | 
CCOC(=O)CS | 3.25% [at 78.9 µM] | 

SMILES | activation | Potency
O=C(Cl)c1cccc([N+](=O)[O-])c1 | 0.792% | 
Nc1cccc(S(=O)(=O)O)c1 | 2.44% | 
CCOc1ccc(NC(N)=O)cc1 | -1.94% | 
CN(C)CCOc1ccccc1Cc1ccccc1 | -0.377% | 
C=CCCC=C | 0.055% [at 78.9 µM] | 
C=Cc1ccccc1 |  | inactive
CC1(C)S[C@@H]2[C@H](NC(=O)C(C(=O)O)c3ccccc3)C(=O)N2[C@H]1C(=O)O (stereo not given in full) | 1.06% | 
CCCc1c2oc(C(=O)O)cc(=O)c2cc2c(=O)cc(C(=O)O)n(CC)c12 | 2.67% | 
O=C1N(c2ccccc2)c2ccccc2C1(Cc1ccncc1)Cc1ccncc1 | -1.91% | 
CCCCCCCCCCCCCCCCOP(=O)([O-])OCC[N+](C)(C)C | -1.4% | 
Cc1ccsc1C(=CCCN1CCC[C@@H](C(=O)O)C1)c1sccc1C | 1.31% | 
CCNCCO | 5.4% | 
CO[C@@]1(NC(=O)CSCC#N)C(=O)N2C(C(=O)O)=C(CSc3nnnn3C)CS[C@@H]21 | -0.229% | 
COc1cc2c(cc1N)oc1ccccc12 | 0.608% [at 78.9 µM] | 
CC(C)=CCC[C@](C)(O)[C@@H]1CC=C(C)CC1 | 0.834% | 
CC(C)C(=O)OCC(C)(C)C(O)C(C)C (stereo not given) | -3% [at 78.9 µM] | 
Cc1nnc(SCC2=C(C(=O)O)N3C(=O)[C@@H](NC(=O)Cn4cnnn4)[C@H]3SC2)s1 | 2.12% | 
CS(=O)(=O)c1ccc([C@@H](O)[C@@H](CF)NC(=O)C(Cl)Cl)cc1 | 1.49% [at 26.2 µM] | 
CCC(=O)Nc1ccc(O)cc1 | -1.37% | 
CC(=O)Nc1ccc(C)c(Cl)c1 | -0.997% | 
